The panel holds about 83,000 compounds, 20% with a hit somewhere; the sample as a whole holds those more often.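 Compound tested at a single concentration for 48 hours in 96-well plates; a percent growth value below 10 was scored as active.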 Values without a mark were called inactive. The source made the active and inactive calls.

This assay has as its system SK-MEL-28 melanoma. Briefly: NCI-60 one-dose screen, 48 h (100 = growth as untreated, 0 = no growth, -100 = all killed). The conditions noted are these: 10 µM unless noted.
For the molecule `FC(F)(F)c1cc(-c2nnc3n2N=C(N2CCCC2)CS3)cc(C(F)(F)F)c1`, the growth was 101%. For `Clc1ccc(C2=NN(c3ccc(Cl)cc3)C(c3cccc(Nc4ccnc5cc(Cl)ccc45)c3)C2)cc1` (stereo not given) the value was 104%; for `C=CCN(/C=C/CN(CC=C)CC=C)CC=C`, 98.5%; for `COc1ccc(-c2nnc3c4[nH]cnc4ncn23)c(OC)c1`, 84.7%. For `Cc1ccc(S(=O)(=O)NCCN2c3nc4ccccc4cc3Sc3cc4ccccc4nc32)cc1`, the growth was 87.8%. In the case of `O=C(CNC(=O)c1cccc2ccccc12)Nc1ccccc1Oc1cccc(O)c1` it was 57.3% [5 µM]; in that of `COc1ccc2c(=O)c(OC)c(-c3cc(OC)c(OC)c(OC)c3)oc2c1`, 97.4%.

Take `COc1cnc2c(c1)C(=O)c1c-2n(CCCN2CCC(O)CC2)c(=O)c2cc(F)ccc12`: the growth was 13.2%.

For the molecule `O=C(/C=C/c1c(-c2ccccc2)[nH]c2ccccc12)S(=O)(=O)c1ccccc1`, the growth was 72.5%. For `O=C(Nc1nc2c(C(F)(F)F)cccc2s1)c1cc(Cl)ccc1O` the value was 28.6%.

Take `CCN(CC)CCOCC[C@H]1CC[C@H]2[C@@H]3[C@H](C)Cc4cc(OS(N)(=O)=O)ccc4[C@H]3CC[C@]12C`: the growth was -91.1% (active). For `NS(=O)(=O)c1ccc(N2CC(c3nc4ccccc4[nH]3)CC2=O)cc1` (stereo not given) the value was 103%. Take `COc1cnc2c(c1)C(=O)c1c-2n(CCCN2CCCC2)c(=O)c2cc(F)ccc12`: the growth is 27.4%.

With `COc1ccc(-n2cnc3cc(C(=O)N4CCCCC4)ccc32)cc1`, the growth is 99.1%. On to `COc1cc(-c2n[nH]nc2-c2ccccn2)cc(OC)c1OC`, for which the growth is 120%. In the case of `COc1cc(C2=NN(C=O)C(c3cccc(Nc4ccnc5cc(Cl)ccc45)c3)C2)cc(OC)c1OC` (stereo not given) it was 90.6%. Take `Cc1sc2nc(NCc3ccccc3)[nH]c(=O)c2c1C`: the growth is 69.5%. For `CC(=O)N1N=C(c2ccc(Nc3nc(NCCO)nc(NCCO)n3)cc2)CC1c1ccc(Cl)cc1` (stereo not given) the value was 104%. In the case of `COc1ccc(N2CCN(CC(=O)N3CCN(c4nnc(-c5ccc(Cl)cc5)c(-c5ccc(Cl)cc5)n4)CC3)CC2)cc1`, the growth was 71.5%.

As to `C1CCC(C(CC2CCCCN2)C2CCCCC2)CC1` (stereo not given), the growth was -84.8% (active).

On to `Cc1cc2c(cc1C)[n+](Cc1ccc3ccccc3c1)cn2Cc1ccc2ccccc2c1`, for which the growth was -91.9% (active). For `COc1ccc(Oc2ccccc2NC(=O)CNC(=O)c2cccc3ccccc23)cc1`, the growth was 60.6% [5 µM]. On to `COc1cccc(N2CCN(CC(=O)N3CCN(c4nnc(-c5ccc(Cl)cc5)c(-c5ccc(Cl)cc5)n4)CC3)CC2)c1`, for which the growth is 88.7%. Take `CC(=O)N1N=C(c2ccc3c(c2)OCO3)CC1c1c(C)nn(-c2ccccc2)c1N(C)Cc1ccccc1` (stereo not given): the growth is 93.3%. Take `COc1ccc(C(=O)/C=C/c2cccc(Nc3ccnc4cc(Cl)ccc34)c2)cc1`: the growth was 44.6%. For `COc1cc(C2CC(C3C(=O)N(C)C(=O)N(C)C3=O)=NN2c2cc(Cl)cc(Cl)c2)cc(OC)c1OC` (stereo not given) the value was 101%; for `O=C1NC(=O)/C(=C\c2ccco2)S1`, 113%. For `COc1ccc2nc(-c3ccc(Cl)cc3)cc(-c3nnc(SCC(=O)Nc4ccc(C(C)=O)cc4)n3-c3ccccc3)c2c1` the value was 107%; for `O=C(CNC(=O)c1cccc2ccccc12)Nc1ccccc1Cc1ccccc1`, 61% [5 µM]. In the case of `CCCCc1n(Cc2ccc3ccccc3c2)cc[n+]1Cc1ccc2ccccc2c1` it was -55% (active); in that of `COc1cc(C2CC(C3C(=O)N(C)C(=O)N(C)C3=O)=NN2C=O)cc(OC)c1OC` (stereo not given), 108%; in that of `Nc1ncnc2c1CN(Cc1ccccc1)CC2`, 109%. `CCOC(=O)c1sc(NC(=O)COc2cccc(/C=C3\Cc4ccc(Cl)cc4C3=O)c2)nc1C`: the growth was 118%. For `COC(=O)[C@H](CCCCNC(=O)OCc1ccccc1)NC(=O)[C@@H](NC(=O)Nc1cc(C(F)(F)F)cc(C(F)(F)F)c1)C(C)C` the value was -86.3% [100 µM] (active).

`CCN(CC)c1ccc(C(=C2C=CC(=[N+](CC)Cc3cccc(S(=O)(=O)O)c3)C=C2)c2ccc(N(CC)Cc3cccc(S(=O)(=O)O)c3)cc2)cc1`: the growth was 30.3%.

With `O=C(CNC(=O)c1cccc2ccccc12)Nc1ccccc1Oc1ccc(O)cc1`, the growth was 59.9% [5 µM]. For `COc1cc(C(=O)/C=C/c2cccc(Nc3ccnc4cc(Cl)ccc34)c2)cc(OC)c1OC`, the growth was -39.2% (active). In the case of `CN1C(=O)C(C2=NN(C=O)C(c3ccc(F)cc3)C2)C(=O)N(C)C1=O` (stereo not given) it was 111%; in that of `O=CN1N=C(c2ccc(Nc3ccnc4cc(Cl)ccc34)cc2)CC1c1ccc(Cl)cc1` (stereo not given), 39.2%; in that of `COc1cccc(-c2nc3cc(NC(=O)c4ccc(Cl)c(C#N)c4)ccc3o2)c1`, -7.87% (active).

These data come from PubChem BioAssay (NCI).
